Screening results deposited in PubChem by National Center for Advancing Translational Sciences (NCATS).
The list is not random: actives were taken first. Their share in the collection is about 2.9%.
EPAC1 ag val: validation of human EPAC1 agonists. Potency, µM, without a hit: max response, positive = active, actives largely listed as activators. EPAC1 Rap1b BODIPY-GDP exchange, fluorescence. O95398. 16,000 compounds, 1% hits; further: nearly all actives have a fitted effect of over 70% in size
EPAC2 antag: human EPAC2 antagonism, validation | Q8WZA2 | EPAC2 Rap1B BODIPY-GDP exchange, fluorescence | Potency, µM (doses to about 112 µM), for inactives: at the highest dose activity, negative = inhibition, most hits filed as inhibitors | 16,000 compounds, 1.7% hits | AID 1645886;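 further: 100% = activation by cAMP agonist control; nearly all actives have a fitted effect of over 40% in size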
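Fluorescent exchange read-out: 100 nM EPAC2 with 250 nM RAP1B–BODIPY-GDP and 50 uM GDP; BODIPY-GDP release lowers fluorescence. Read at 480/540 nm every 5 min for 30 min at room temperature; normalized to 6.5 mM cAMP.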
* = called active by the depositor; u = inconclusive; ! = not active in a repeat; [ ] = another dose, or the depositor's remark. The call rests on the fitted dose curve; in most records, active means well fitted curve in the direction sought with a large enough effect; inconclusive means small, poorly fitted or top-dose-only effect, or another doubt; inactive means no such curve, though single readings can be large; an effect the other way counts as inactive or inconclusive. Unless noted, on the % scale 0 is the no-effect control and ±100 the full control effect; potency means the concentration at half of the fitted maximal effect.

SMILES	EPAC1 ag val	EPAC2 antag
CC1(C)[C@@H](O)CC[C@]2(C)C3C(=O)C=C4C5C[C@@](C)(C(=O)O)CC[C@]5(C)CC[C@@]4(C)[C@]3(C)CC[C@@H]12 (stereo not given in full)	-15%	4µM*
COc1ncc2nc(-c3cccs3)c(=O)n(Cc3cccs3)c2n1	u	-18%
CCCCCCCCCCCCCCCC[n+]1ccc(/C=C/c2c(C)[nH]c3ccccc23)cc1	-45%	u
O=C(O)[C@@H](O)[C@H](O)[C@H](O)[C@@H](O)C(=O)O (tested in a mixture with another compound)	6%	-11%
Cc1nc2ccccn2c(=O)c1CCN1CCC(C(=O)c2ccc(F)cc2)CC1	1%	-9%
CN1CCN(c2ncc3nc(-c4cccs4)c(=O)n(Cc4ccc(F)cc4)c3n2)CC1	13%	2%
COc1ncc2nc(-c3cccs3)c(=O)n(CCC#N)c2n1	-31%	-20%
C=CCCCCCCCCCCCC(O)CC(O)COC(C)=O (stereo not given)	-118%	u
Cc1cc(C(=O)NCC2CCC3(CCN(Cc4ccc5ccccc5c4)CC3)O2)n(C)n1 (stereo not given)	23%	-21%
O=C[C@H](O)[C@@H](O)[C@@H](O)[C@H](O)CO	-42%	-1%
C=CC(C)(C)c1[nH]c2ccccc2c1C1=C(O)C(=O)C(c2c[nH]c3c(CC=C(C)C)cccc23)=C(O)C1=O	-14%	45µM*
CN(Cc1ccco1)c1nc(-c2ccoc2)nc2ccccc12	u	25µM*
O=C1OC(c2ccc(O)cc2)(c2ccc(O)cc2)c2ccccc21	u	35µM*!
O=C1C[C@H]2C=CCc3cccc(c32)CN1Cc1ccc(F)cc1	26%	u
COc1ccccc1CNc1ccnc(-c2ccc3c(c2)OCO3)n1	100µM*	u
CC(C)[C@H]1COCCS(=O)(=O)N1Cc1ccc(Cl)cc1	-49%	u
CCC1CN(Cc2cn[nH]c2-c2ccc(F)cc2)Cc2cc(OC)ccc2O1 (stereo not given)	-1%	u
O=C1C2CC3CC1CC(O)(C3)C2	3%	-23%
CC(=O)N[C@@H](Cc1c[nH]c2ccccc12)C(=O)OCc1cc(C(F)(F)F)cc(C(F)(F)F)c1	5%	45µM*!
COC(=O)c1cn([C@@H]2C[C@@H](C(=O)N3CCCCCC3)N(Cc3cc4ccccc4s3)C2)nn1	-7%	u
COC(=O)c1ccc(C(=O)NCC2Cc3cc(F)cc(-c4cncnc4)c3O2)cc1 (stereo not given)	14%	2.5µM*
CC1=C(C(=O)OC(C)C)C(c2cccc([N+](=O)[O-])c2)C(C(=O)OC2CN(C(c3ccccc3)c3ccccc3)C2)=C(N)N1 (stereo not given)	100µM*	1%
O=c1c(-c2cccs2)nc2cnc(N3CCNCC3)nc2n1Cc1cccs1	u	56µM*
Cc1csc(CN(C)C(=O)c2sc3ncnc(NCC4CCCO4)c3c2C)n1 (stereo not given)	-3%	-18%
CC[C@H]1OC(=O)[C@H](C)[C@@H](O[C@H]2C[C@@](C)(OC)[C@@H](O)[C@H](C)O2)[C@H](C)[C@@H](O[C@@H]2O[C@H](C)C[C@H](N(C)C)[C@H]2O)[C@](C)(O)C[C@H](C)C(=NOCOCCOC)[C@H](C)[C@@H](O)[C@]1(C)O	8%	14%
